Source: PubChem BioAssay (Tox21)
The source made the active and inactive calls. Calls come from the whole dose curve; as a rule, active = well fitted curve in the direction sought with a large enough effect in the repeat runs; inconclusive = weak or mixed curves; inactive = flat fitted curve, though single readings scatter.

Assay: qHTS assay to test for compound auto fluorescence at 535 nm (green) in HepG2 cell free culture (AID 720686)
Settings: Cell-free medium, green autofluorescence 485/535 nm; series mostly up to 91.3 µM; fluorescence, % of fluorescein control: at the top concentration
Description: U.S. Tox21 Program National Center for Advancing Translational Sciences [NCATS] NIH Chemical Genomics Center [NCGC] U.S. Environmental Protection Agency [EPA] National Institutes of Environmental Health Sciences [NIEHS] National Toxicology Program [NTP] U.S. Food and Drug Administration [FDA] Tox21 Assay Overview: Compound auto fluorescence often interferes with screening of the compound library against various biological targets and signaling pathways. Some of these compounds may have fluorophoric properties. Such properties may interfere with the assay outputs resulting in false positives and/or negatives. To decrease such complications and ensure the compound activities are relevant in terms of biological response, the Tox21 10K compound library was screened for auto fluorescence. From the fluorophores used as reporter signals in our screening assays, the auto fluorescence equivalencies of compounds against three fluorophores have been evaluated: Triamterene, Fluorescein and Rose Bengal sodium for blue, green and red fluorescence, respectively. The fluorescence intensities were measured using Excitation/Emission wavelengths at 405/460nm, 485/535nm and 540/590nm for blue, green and red labels, respectively. This assay includes the green fluorescence data.
Tox21 Assay Protocol Summary: 5 uL of culture medium (MEM containing 10% FBS) per well was dispensed into black wall/clear bottom 1536-well plates using a Multidrop Combi Dispenser (ThermoFisher Scientific, Waltham, MA). After 23 nL compound or DMSO vehicle was transferred into assay plate by a pintool work station (Kalypsys, San Diego, CA), fluorescence intensities in the assay plates were measured by an Envision (PerkinElmer, Shelton, CT) plate reader using three labels for measuring blue, green and red fluorescence at […] 460, 535 and 590nm respectively.
% is set by controls: 0 for no effect and ±100 for the full control effect.

| Compound | Potency | fluorescence, % of fluorescein control |
| --- | --- | --- |
| Clc1ccc(C2(Cn3cncn3)OCCO2)c(Cl)c1 | inactive | – |
| N#CSCc1ccccc1 | – | -0.0079% (inactive) |
| CC(Cl)CCl (stereo not given) | – | 0.072% (inactive) |
| Oc1ccc([C@H]2CNCc3c2ccc(O)c3O)cc1O | – | 1.27% [at 46 µM] (inactive) |
| O=S1(=O)OCC2C(CO1)C1(Cl)C(Cl)=C(Cl)C2(Cl)C1(Cl)Cl (stereo not given) | – | -0.0083% (inactive) |
| C[N+]1(C)[C@@H]2CC[C@H]1CC(OC(=O)C(CO)c1ccccc1)C2 (stereo not given in full) | inactive | – |
| Cc1ccccc1OP(=O)(Oc1ccccc1C)Oc1ccccc1C | – | -0.0343% (inactive) |
| Cc1c([N+](=O)[O-])cc2c(c1[N+](=O)[O-])C(C)(C)CC2(C)C | – | -0.0077% (inactive) |
| OCC(Br)CBr (stereo not given) | – | -0.0013% [at 95.7 µM] (inactive) |
| CNC(=O)/C=C(\C)OP(=O)(OC)OC | – | -0.0033% (inactive) |
| C=Cc1cccc(CCl)c1 | – | 0.0036% [at 203 µM] (inactive) |
| CN1[C@@H]2CC[C@H]1CC(O)C2 (stereo not given in full) | – | 0.0573% [at 95.7 µM] (inactive) |
| c1ccc2c(c1)cc1ccc3cccc4ccc2c1c34 | – | 0.0581% [at 95.7 µM] (inactive) |
| CCC[CH2][Sn]([CH2]CCC)([O]C(C)=O)[O]C(C)=O | – | 0.0454% (inactive) |
| CN | – | -0.0069% [at 95.7 µM] (inactive) |
| CCCCC(CC)COC(=O)c1ccccc1C(=O)OCC(CC)CCCC (stereo not given) | – | -0.166% (inactive) |
| CNC(=O)O/N=C(\C)C(C)S(C)(=O)=O (stereo not given) | – | -0.121% [at 920 µM] (inactive) |
| C=CC(=C)C | – | 0.0457% (inactive) |
| O=[N+]([O-])c1ccccc1-c1ccccc1 | – | 0.0221% (inactive) |
| CC(C)Br | – | -0.0085% (inactive) |

| Compound | Potency | fluorescence, % of fluorescein control |
| --- | --- | --- |
| O=[N+]([O-])c1ccc(Cl)c(Cl)c1Cl | – | -0.174% (inactive) |
| Fc1ccc(C(OCCN2CCN(CCCc3ccccc3)CC2)c2ccc(F)cc2)cc1 | – | -0.0538% [at 46 µM] (inactive) |
| CCOP(=S)(OCC)Oc1cc(C)nc(N(CC)CC)n1 | – | 0.03% (inactive) |
| Nc1ccc(N=Nc2ccccc2)cc1 | – | -0.298% (inactive) |
| CCCC[N+]1(C)CCCC1 (tested in a mixture with another compound) | – | -0.156% [at 95.7 µM] (inactive) |
| COc1cnc(OC)n2nc(NS(=O)(=O)c3c(OCC(F)F)cccc3C(F)(F)F)nc12 | – | 0.0052% (inactive) |
| COC(=O)/C=C(\C)OP(=O)(OC)OC | – | 0.0748% (inactive) |
| CNC(=O)Oc1cc(C)cc(C(C)C)c1 | – | 0.0239% (inactive) |
| [Cl][Hg][c]1ccccc1 | – | -0.0032% (inactive) |
| S=C=NCCc1ccccc1 | – | -0.101% (inactive) |
| CNC(C)(C)Cc1ccccc1 | – | 0.134% [at 18.6 µM] (inactive) |
| CSC(C)(C)/C=N/O | – | -0.0029% (inactive) |
| CN(C)c1ccc(N)cc1 | – | -0.0117% (inactive) |
| O.O.O.O.O.O.O.O=S(=O)([O-])[O-].[Co+2] | inactive | – |
| CC(C)[C@@H](Nc1ccc(C(F)(F)F)cc1Cl)C(=O)OC(C#N)c1cccc(Oc2ccccc2)c1 (stereo not given in full) | – | 0.0902% (inactive) |
| CC(=O)[O-].CC(=O)[O-].CC(=O)[O-].[Sb+3] | – | 0.0057% [at 3.72 µM] (inactive) |
| O=C1C[C@@H]2OCC=C3CN4CC[C@]56c7ccccc7N1[C@H]5[C@H]2[C@H]3C[C@H]46 | inactive | – |
| C=C(C)C(=O)[O][Sn]([CH2]CCC)([CH2]CCC)[CH2]CCC | – | 0.0075% (inactive) |
| CO/N=C(\C(=O)OC)c1ccccc1CO/N=C(\C)c1cccc(C(F)(F)F)c1 | – | 0.0047% (inactive) |
| FC(F)C(F)(F)OCC(Cn1cncn1)c1ccc(Cl)cc1Cl (stereo not given) | – | 0.0247% (inactive) |
